Assay results as given in PubChem BioAssay.
The source made the active and inactive calls.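 Rule for the calls, unless noted: active = inhibition at or above 50% at 10 µM; inactive = inhibition below 50%.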

Key:
[1] = inhibitors of TNFa-induced NFkB p65 translocation, primary screen, imaging, HUVEC, MLSMR starter and 10KST1 sets (AID 438;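 active = inhibition above 20% together with a positive visual image hit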;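 note: compound added about 3h40 before a 20 min TNFalpha stimulation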;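 for inhibition: signal is the nuclear over cytoplasmic p65 intensity ratio per well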); settings: HUVEC TNFa-induced p65 nuclear translocation; cell count: measured here: nuclei count (cytotoxicity indicator), at 2.08 µM; inhibition: at 2 µM, stronger effect = higher value, 0% TNFa-plus-vehicle, 100% no-TNFa wells
[2] = reduction of polyQ htt aggregates in cells – imaging, exon1htt(103Q)mCFP cells, high-content imaging, primary screen (AID 483;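 active = visual image review flags a hit and inhibition of aggregation exceeds 20%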;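 note: compound exposure lasted 3 days before fixation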;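 for nuclei count: percent of the per-plate median nuclei count of sample wells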); settings: exon1htt(103Q)mCFP cell line, aggregate imaging, at 2 µM; inhibition of aggregation: stronger effect = higher value; nuclei count: measured here: cell count, toxicity
[3] = endothelial E-selectin expression blockers – imaging, HUVEC, immunofluorescence, MLSMR starter and 10KST1 sets, primary screen (AID 487;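 active = visually confirmed hit in the image check and inhibition above 20%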;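 for inhibition: signal is fraction of cell area covered by stained E-selectin grains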;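 for nuclei count: 100% = median nuclei count of all wells on the same plate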); settings: HUVEC TNFalpha-induced E-selectin immunofluorescence imaging, at 2 µM; inhibition: stronger effect = higher value; nuclei count: measured here: cell number, toxicity
[4] = molecular target: Voltage-gated potassium channel subunit beta-2 (Rattus norvegicus) (UniProt P62483); experiment: inhibitors of rat Kvbeta2 reductase activity – biochemical, NADPH fluorescence, primary screen (AID 622;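 active = fluorescence slope higher than the sample average by over 3 SD, cut at about -0.22 in these data, passing the limit was not always enough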;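 note: slope of raw intensity against log time taken from 70 to 1610 s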); settings: recombinant KvBeta, 4-cyanobenzaldehyde reduction, at 10 µM, stronger effect = higher value
[5] = molecular target: Voltage-gated potassium channel subunit beta-2 (Rattus norvegicus) (UniProt P62483); experiment: enhancers of rat Kvbeta2 NADPH turnover – biochemical, NADPH fluorescence, primary screen (AID 623;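 active = NADPH fluorescence slope more negative than the mean of all samples by about 3 SD, 99.7% confidence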;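 note: fluorescence intensity change per second fitted from 20 to 320 s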); settings: Recombinant KvBeta, NADPH fluorescence decrease slope, 10 min; at 10 µM; stronger effect = lower value
[6] = molecular target: Alpha-2C adrenergic receptor (Homo sapiens) (UniProt P18825); experiment: compounds altering alpha2C-coupled GIRK flux – cell-based, HEK293 alpha2C/GIRK1/2, thallium flux, primary screen (AID 624;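 active = fluorescence slope after compound addition differing from the mean of all screened samples at 99.7% confidence, in either direction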;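 note: slope of fluorescence ratio to pre-addition baseline per second over 15 to 24 s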); settings: thallium flux BTC fluorescence, at 10 µM, actives lie on both sides
[7] = blockers of RIG-like receptor reporter activation – cell-based, Sendai virus stimulus, luciferase, 10K MLSCN set, TLR/RLR signaling modifier project, primary screen (AID 602276); settings: HEK293 RL24 IRF3 luciferase reporter, at 10 µM, stronger effect = higher value;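 note: firefly luciferase from ISG56 promoter only with Renilla not read in this screen; 0% = Sendai virus plus DMSO and 100% = medium plus DMSO without virus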
[8] = TLR3 IRF3 reporter activation blockers – cell-based, poly I:C stimulus, luciferase, 10K MLSCN set, primary screen (AID 602277;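 active = inhibition of the reporter signal at or above 50%; inactive = inhibition below 50%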); settings: HEK293-TLR3 RL24 IRF3 luciferase reporter, at 10 µM, stronger effect = higher value

Sequence of Voltage-gated potassium channel subunit beta-2 (Rattus norvegicus) (P62483 whole entry, looked up): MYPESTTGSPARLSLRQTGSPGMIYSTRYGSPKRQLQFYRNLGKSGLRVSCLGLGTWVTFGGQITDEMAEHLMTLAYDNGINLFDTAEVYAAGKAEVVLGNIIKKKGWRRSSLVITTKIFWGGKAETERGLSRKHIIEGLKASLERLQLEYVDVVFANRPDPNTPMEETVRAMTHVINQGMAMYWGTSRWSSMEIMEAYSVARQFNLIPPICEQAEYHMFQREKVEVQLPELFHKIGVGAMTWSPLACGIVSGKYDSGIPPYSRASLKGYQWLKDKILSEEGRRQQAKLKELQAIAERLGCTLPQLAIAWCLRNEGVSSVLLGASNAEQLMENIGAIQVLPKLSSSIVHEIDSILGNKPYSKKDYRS
Sequence of Alpha-2C adrenergic receptor (Homo sapiens) (P18825 whole entry, looked up): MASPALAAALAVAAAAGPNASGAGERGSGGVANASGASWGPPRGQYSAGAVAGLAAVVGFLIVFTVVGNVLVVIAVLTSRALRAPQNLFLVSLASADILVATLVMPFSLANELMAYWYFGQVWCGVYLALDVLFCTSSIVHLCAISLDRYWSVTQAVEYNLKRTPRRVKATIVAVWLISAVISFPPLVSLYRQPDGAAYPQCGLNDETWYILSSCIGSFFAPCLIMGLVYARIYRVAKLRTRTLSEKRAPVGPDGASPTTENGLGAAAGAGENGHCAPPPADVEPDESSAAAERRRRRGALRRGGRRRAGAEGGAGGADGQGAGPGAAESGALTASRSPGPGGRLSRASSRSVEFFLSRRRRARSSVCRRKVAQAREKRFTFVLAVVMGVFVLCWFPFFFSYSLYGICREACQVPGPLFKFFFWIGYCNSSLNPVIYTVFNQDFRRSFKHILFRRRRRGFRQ

Compound	cell count [1]	inhibition [1]	inhibition of aggregation [2]	nuclei count [2]	inhibition [3]	nuclei count [3]	fluorescence slope [4]	NADPH fluorescence slope [5]	slope [6]	inhibition [7]	inhibition [8]
COc1ccccc1C(=O)OCn1nnc2ccccc2c1=O	714	-21.1% (inactive)	6.6% (inactive)	103%	-15.2% (inactive)	106%	-0.421 (inactive)	-4e-05 (inactive)	0.00465 (inactive)	12.3% (inactive)	22.5% (inactive)
CCOC(=O)c1ccc2nc(C)c3c(c2c1)OC(C)C3 (centres undefined)	308	-13% (inactive)	1.1% (inactive)	94.2%	9% (inactive)	122%	-0.349 (inactive)	1.7e-05 (inactive)	0.00348 (inactive)	-5.44% (inactive)	20.2% (inactive)
CCOc1cc(-c2nc(-c3ccccc3OC)no2)cc(OCC)c1OCC	575	7.7% (inactive)	0.8% (inactive)	98.3%	-68.3% (inactive)	109%	-0.605 (inactive)	-4.7e-05 (inactive)	0.00447 (inactive)	11.5% (inactive)	12.6% (inactive)
CCOC(=O)c1ccc(NC(=O)Cn2cc3c(n2)CCC(C)C3)cc1 (centres undefined)	711	-3.7% (inactive)	-28.2% (inactive)	91.4%	-6% (inactive)	101%	-0.485 (inactive)	2.3e-05 (inactive)	0.00553 (inactive)	12.5% (inactive)	23.6% (inactive)
O=C(CN1C(=O)CSC1=O)N1CCc2ccccc2C1	324	4.8% (inactive)	14% (inactive)	101%	0.8% (inactive)	107%	-0.423 (inactive)	-5.1e-05 (inactive)	0.00367 (inactive)	6.34% (inactive)	31% (inactive)
COc1ccc(-n2c(Cc3cccn3C)nnc2SCC(=O)Nc2ccc(Cl)cc2)cc1	678	-5.8% (inactive)	8.1% (inactive)	85%	-22.9% (inactive)	119%	-0.567 (inactive)	-5e-06 (inactive)	0.0052 (inactive)	11.4% (inactive)	23.2% (inactive)
COc1cc(C(=O)OC(C)CN2CCCC2)cc(OC)c1OC (centres undefined)	286	2.9% (inactive)	-4.1% (inactive)	101%	30.9% (inactive)	101%	-0.324 (inactive)	-5.1e-05 (inactive)	0.00369 (inactive)	5.11% (inactive)	11.1% (inactive)
Cc1cc(C(F)(F)F)nc(NCc2cccnc2)n1	597	-31.3% (inactive)	-19.1% (inactive)	97.7%	-79.3% (inactive)	120%	-0.529 (inactive)	1.9e-05 (inactive)	0.00686 (inactive)	-7.81% (inactive)	-18.3% (inactive)
Cc1ccccc1NC(=O)C1CC(=O)N(c2ccccc2F)C1 (centres undefined)	238	-0.6% (inactive)	30.3% (inactive)	77%	-56.9% (inactive)	97.7%	-0.462 (inactive)	-3.8e-05 (inactive)	0.00686 (inactive)	0.893% (inactive)	28.8% (inactive)
O=C(OCC(=O)c1ccc[nH]1)c1ccc(S(=O)(=O)N2CCCCC2)cc1	314	22.9% (inactive)	1.5% (inactive)	96.8%	-31.1% (inactive)	98%	-0.444 (inactive)	-4.5e-05 (inactive)	0.00419 (inactive)	2.97% (inactive)	29.4% (inactive)
CCOC(=O)c1csc(NC(=O)C2CCCCC2)n1	706	-18.4% (inactive)	-10% (inactive)	90.2%	-4.9% (inactive)	94.6%	-0.419 (inactive)	-0.000101 (inactive)	0.00464 (inactive)	-47.3% (inactive)	-124% (inactive)
COc1ccccc1Oc1coc2c(CN3CCN(C)CC3)c(O)ccc2c1=O	541	-0.5% (inactive)	-8.8% (inactive)	107%	-12.9% (inactive)	89.1%	-0.0185 (active)	7e-06 (inactive)	0.00281 (inactive)	11.8% (inactive)	34.8% (inactive)
Cc1cc(C)n2nc[n+](C)c2n1	685	-12.9% (inactive)	-10% (inactive)	103%	-17.6% (inactive)	120%	-0.537 (inactive)	3.6e-05 (inactive)	0.0066 (inactive)	-6.03% (inactive)	-6.5% (inactive)
CCn1c(SCC(=O)N2CCOCC2)nc2c(c1=O)SC(C)C2 (centres undefined)	298	9.4% (inactive)	21.4% (inactive)	89.2%	20% (inactive)	93.4%	-0.542 (inactive)	-3.5e-06 (inactive)	0.00531 (inactive)	-5.39% (inactive)	4.93% (inactive)
Cc1nnc(SCC(=O)Nc2c(Cl)cccc2Cl)[nH]c1=O	598	1.1% (inactive)	17.6% (inactive)	87%	17.8% (inactive)	103%	-0.553 (inactive)	-4.3e-05 (inactive)	0.00796 (inactive)	8.99% (inactive)	41.1% (inactive)
CCCOC(=O)c1ccc(-c2c(C)noc2-c2ccc(OC)cc2O)o1	162	-6.3% (inactive)	1.9% (inactive)	106%	0.4% (inactive)	87%	-0.495 (inactive)	-3.7e-05 (inactive)	0.00302 (inactive)	1.25% (inactive)	2.32% (inactive)
CCOC(=O)c1c(C)[nH]c(C)c1C(=O)COC(=O)CNC(=O)c1ccc(OCC)cc1	708	-2.2% (inactive)	5.2% (inactive)	63.7%	-19.4% (inactive)	104%	-0.456 (inactive)	2.3e-05 (inactive)	0.00496 (inactive)	14.3% (inactive)	28.6% (inactive)
O=C(NCCN1C(=O)C2C3C=CC(C3)C2C1=O)N1CCOCC1 (centres undefined)	549	-4.5% (inactive)	7.2% (inactive)	52.3%	-8.6% (inactive)	69.7%	-0.586 (inactive)	-1e-05 (inactive)	0.00653 (inactive)	3.84% (inactive)	27.8% (inactive)
O=C(NCCCN1CCCC1=O)c1ccc2c(c1)NC(=O)C(N1CCOCC1)S2 (centres undefined)	431	7.4% (inactive)	-20.6% (inactive)	114%	-21.8% (inactive)	116%	-0.615 (inactive)	-3.9e-05 (inactive)	0.00374 (inactive)	6.23% (inactive)	15% (inactive)
